Hits are enriched below; roughly 19% of the tested compounds scored in any of these assays.
TDP1 inh – inhibitors of human tyrosyl-DNA phosphodiesterase TDP1; Q9NUW8; 350,000 tested, 0.28% active; recombinant TDP1, AlphaScreen DNA substrate cleavage; AID 485290; Potency, µM (series often up to 130 µM), for the others: top-dose activity change, negative = inhibition, most hits filed as inhibitors; note: nearly all actives have a fitted effect of over 40% in size
Target sequence (Q9NUW8 whole entry, looked up): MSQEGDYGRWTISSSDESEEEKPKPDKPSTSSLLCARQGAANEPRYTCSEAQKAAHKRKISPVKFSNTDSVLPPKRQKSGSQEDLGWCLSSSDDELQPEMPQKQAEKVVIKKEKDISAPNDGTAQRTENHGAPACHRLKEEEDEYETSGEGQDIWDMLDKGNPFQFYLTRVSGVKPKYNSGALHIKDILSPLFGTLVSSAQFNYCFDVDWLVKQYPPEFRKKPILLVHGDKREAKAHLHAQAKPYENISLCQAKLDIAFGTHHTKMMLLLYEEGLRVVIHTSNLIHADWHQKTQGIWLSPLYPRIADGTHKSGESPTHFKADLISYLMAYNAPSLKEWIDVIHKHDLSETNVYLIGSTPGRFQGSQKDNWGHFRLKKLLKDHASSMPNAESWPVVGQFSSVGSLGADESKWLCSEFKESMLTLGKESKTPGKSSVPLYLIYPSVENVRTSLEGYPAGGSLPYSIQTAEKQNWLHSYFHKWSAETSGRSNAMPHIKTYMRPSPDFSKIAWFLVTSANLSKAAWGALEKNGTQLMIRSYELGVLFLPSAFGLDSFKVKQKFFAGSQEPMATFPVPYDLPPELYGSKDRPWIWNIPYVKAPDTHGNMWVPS
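Steps: enzyme plus compound, 15 min RT; add biotin/phosphotyrosine-FITC oligonucleotide (15 nM final), react 5 min; add donor/acceptor beads (10 ug/ml final), 10 min; read AlphaScreen. Tdp1 at 1 nM final.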
VP16 counter – inhibits Gal4-VP16 luciferase reporter, ROR gamma counter-screen | Potency, µM (titrated, usually from 53.6 µM), inactives show top-dose activity, negative = inhibition, usual class: inhibitors | Drosophila S2 Gal4-VP16 UAS-luciferase, luminescence, 20 h | 310,000 tested, 3.5% active;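 note: Gal4-VP16 expression switched on by copper sulfate through the metallothionein promoter; nearly all actives have a fitted effect of over 50% in size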
TDP1 cell noCPT – qHTS for Inhibitors of human tyrosyl-DNA phosphodiesterase 1 (TDP1): qHTS in cells in absence of CPT; DT40 Tdp1-/- hTDP1 cells, no CPT, ATP luminescence, 48 h; Potency, µM (series often up to 46.2 µM), for inactives: at the highest dose activity change, negative = growth inhibition, hits mostly inhibitors; AID 686978, 2013; 420,000 tested, 15% active; note: nearly all actives have a fitted effect of over 55% in size
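Chicken DT40 Tdp1-/- cells complemented with human TDP1, screened without camptothecin (DMSO vehicle only), 400 cells/well. Compounds pin-transferred, cells incubated at 37 °C for at least 48 hr. Growth read as ATP-dependent luminescence (CellTiter-Glo, 30 min at RT).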
RORgamma inh – ROR gamma (mouse) transcription inhibition | P51450 | Drosophila S2 Gal4-RORgamma UAS-luciferase reporter, 20 h | Potency, µM (top dose mostly 53.6 µM), for inactives: at the highest dose activity change, negative = inhibition, most hits filed as inhibitors | 310,000 tested, 5.4% active | AID 2551; note: nearly all actives have a fitted effect of over 60% in size
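Compounds are pin-transferred onto Drosophila Schneider cells expressing a copper-inducible Gal4–ROR gamma transactivation domain fusion. After 1 hr, copper sulfate is added to 700 uM final; luciferase is read 20 hr later.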
TDP1 cell CPT – growth inhibition of DT40 Tdp1-/-;hTDP1 cells with camptothecin (screen for TDP1 inhibitors); chicken DT40 Tdp1-/-;hTDP1 cells + 20 nM CPT, ATP luminescence, 48 h; Potency, µM (highest dose often 46.2 µM), inactives show at the highest dose activity change, negative = growth inhibition, hits mostly inhibitors; 420,000 tested, 12% active; note: nearly all actives have a fitted effect of over 55% in size
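Chicken DT40 Tdp1-/- cells stably complemented with human TDP1 were seeded at 400 cells/well in medium containing 20 nM camptothecin, exposed to pin-transferred compounds, and grown at 37 °C for at least 48 hr. Viability was read as ATP luminescence.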
Active calls of the source: *; ? = inconclusive; nt = not tested or not shown; [ ] = another dose, or the depositor's remark. Calls come from the whole dose curve; as a rule, active = well fitted curve in the direction sought with a large enough effect; inconclusive = small, poorly fitted or top-dose-only effect, or another doubt; inactive = no such curve, though single readings can be large; an effect the other way counts as inactive or inconclusive. % is set by controls: 0 for no effect and ±100 for the full control effect; potency is the fitted concentration of half-maximal effect.

SMILES	TDP1 inh	VP16 counter	TDP1 cell noCPT	RORgamma inh	TDP1 cell CPT
CCC(=O)N1CCN(c2ccccc2NC(=S)NC(=O)c2cccc([N+](=O)[O-])c2)CC1	11.0%	?	?	7.94µM*	?
CCOc1ccccc1Nc1cc(C)c2cccc(C)c2n1	nt	-13.1%	-24.5%	20.1%[1.91 µM]	-5.1%
CCOc1ccc(C(=O)CCC(=O)NN2CCCCC2)cc1	nt	nt	-1.9%	nt	0.1%
COc1ccc(-c2cc(C(=O)Oc3ccc(C)cc3)c3cc(C)ccc3n2)cc1	-4.0%[12.3 µM]	nt	-1.5%	nt	-23.5%
CCNC(=S)N(CCN(C)C)Cc1cc2cc(OCC)ccc2[nH]c1=O	3.0%	-14.9%	-25.6%	-3.3%	?
CCN(CC)C(=O)NC(c1ccc(C)c(F)c1)C(Cl)(Cl)Cl (stereo not given)	-1.1%	2.0%	16.4µM*	-4.1%[10 µM]	16.4µM*
COc1cc2c(cc1O)CCC1C2CC[C@@]2(C)C1CC[C@@H]2O (stereo not given in full)	10.3%[56.1 µM]	2.5%	1.88µM*	-21.5%	2.37µM*
Cc1noc(C)c1CC(=O)NCC1Cc2cc(-c3cccc(OC(F)(F)F)c3)ccc2O1 (stereo not given)	nt	nt	10.3µM*	nt	?
O=C(O)c1ccc(Nc2nc3ccccc3n3cnnc23)cc1	-12.7%	nt	7.31µM*	nt	?
CC(=O)C1=C(C)NC(SCC(=O)c2ccc(C)cc2)=C(C#N)C1c1ccco1 (stereo not given)	-2.3%	2.82µM*	nt	?	nt
CC1CCN(C(C)C(=O)Nc2cc(S(=O)(=O)N3CCCCC3)ccc2Cl)CC1 (stereo not given)	-9.7%	nt	?	nt	?
COc1ccc(C2=NOC(Cn3nc(C(=O)O)cc3-c3ccccc3)C2)cc1 (stereo not given)	nt	1.2%	-5.3%	11.3%	-0.8%
CCc1ccc(C2/C=C\CNC(c3ccccc3)C(=O)N2Cc2ccc(C)cc2)cc1 (stereo not given)	10.3%	-6.0%	nt	-26.0%	nt
O=[N+]([O-])c1cccc(-c2n[nH]c(=S)n2-c2ccccc2)c1	nt	-7.8%	-6.4%	7.08µM*	3.3%
O=S(=O)(Nc1cccc2cccnc12)c1ccccc1Br	0.9%	nt	nt	nt	nt
Cc1cc2ccccc2n1-c1ccc(C(=O)N2CCC(C(=O)NCc3ccc(F)cc3)CC2)s1	2.6%	nt	16.4µM*	nt	20.6µM*
CC(C)c1nc2sc3c(N4CCCCC4)ncnc3c2c2c1CCCC2	3.2%	nt	-3.2%	nt	6.1%
CC(C)CC(=O)N1CC(=O)Nc2ccc(F)cc2C1c1ccccc1 (stereo not given)	8.8%	4.3%	-28.1%	-5.3%	-0.8%
O=C(CCSCCC(=O)NN=Cc1ccc(F)cc1)NN=Cc1ccc(F)cc1	nt	nt	?	nt	-24.2%
CCn1c2ccccc2c2cc(NC(=O)COc3ccccc3)ccc21	3.0%	-0.4%	23.1µM*	14.7%	18.4µM*
Cc1ccc(-c2nc3ccc([N+](=O)[O-])cc3[nH]2)cc1	-2.5%	?	20.6µM*	?	?
CCC(C)n1c(-c2cccs2)nc2nc3ccccc3nc21 (stereo not given)	-4.7%	0.8%	11.6µM*	4.5%	18.4µM*
CNC(=O)CNC(=O)Nc1ccc(C)cc1	-0.5%	10.0%	2.0%	-21.0%	-6.5%
Cn1ncc(N=Cc2ccccc2)c1C(=O)Nc1cccc(Cl)c1	6.3%	2.6%	18.4µM*	?	?
COc1cccc(/C=N/N2CCN(c3ccncc3S(=O)(=O)N3CCCCC3)CC2)c1	8.9%	-9.4%	2.59µM*	19.1%	?
SMILES	TDP1 inh	VP16 counter	TDP1 cell noCPT	RORgamma inh	TDP1 cell CPT
C=C(C)CSc1nnc([C@@H]2CCCN2C(=O)OC(C)(C)C)o1	-2.0%	3.3%	-14.4%	-8.5%	8.1%
CC1(C)CC(=O)C2=C(C1)OC(c1ccncc1)C(C#N)=C2N (stereo not given)	6.6%	3.5%	-21.3%	-14.7%	-11.6%
COc1cccc(C(=O)N(C)CC2CCN(CCc3cccc(C(F)(F)F)c3)CC2)c1	nt	4.6%	?	-11.4%	?
COc1ccccc1C(=O)NC(=S)Nc1ccc(N2CCOCC2)c(Cl)c1	-1.2%	?	?	-31.5%	?
CC(O)(c1cccc(F)c1)c1nc(-c2ccccc2)cs1 (stereo not given)	nt	nt	18.4µM*	nt	20.6µM*
CCOc1ccc(S(=O)(=O)Nc2ccccc2C(=O)N/N=C/c2c(OC)ccc3ccccc23)cc1	-2.7%	5.62µM*	-27.8%	6.31µM*	-25.9%
CCC1(CC)SC(N)=NC1=O	nt	nt	-7.4%	nt	-5.4%
COc1ccc(CCNC(=O)c2cnc3sc(N4CCCC4)nn3c2=O)cc1OC	5.8%	nt	23.1µM*	nt	?
c1coc(Cn2c(-c3ccco3)nc3ccccc32)c1	0.0%	-2.0%	?	-34.5%	?
CCn1cc(C(=O)N2CCN(c3ccc(OC)cc3)CC2)c2cc(OC)c(OC)cc2c1=O	-2.5%	-13.5%	-12.1%	9.4%	10.2%
COC(=O)Nc1ncc(CN2CCC(c3ccccc3)CC2)s1	2.5%	-13.6%	-25.7%	32.8%	-2.7%
Cn1c(NCC2CCCCC2)nc2cc(-c3ccsc3)sc2c1=O	nt	nt	?	nt	25.9µM*
CCOc1ccc(C(=O)CSCCC(=O)O)cc1	1.2%	0.316µM*	-8.6%	0.282µM*	-2.5%
CSc1nc2sc3c(c2c(=O)n1-c1ccc(C)c(Cl)c1)CCN(C(C)=O)C3	-5.9%	nt	14.6µM*	nt	?
O=C1C=C(Nc2cccc3cccnc23)c2ccccc2C1=O	9.7%	10µM*	7.31µM*	10µM*	5.8µM*
O=C(NC(=S)Nc1cccc2ncccc12)c1ccco1	-4.3%	-1.4%	-1.1%	?	-10.5%
COc1ccc(NC(=O)CSc2nc3c(sc4ccccc43)c(=O)n2CCCN2CCCC2)cc1	8.1%	?	?	?	20.6µM*
CC(=O)Nc1nc(=S)n(-c2ccccc2)[nH]1	6.9%	-15.0%	-17.8%	?	-3.1%
N#Cc1ccc(C(=O)Nc2cc(S(=O)(=O)N3CCOCC3)ccc2N2CCOCC2)cc1	nt	nt	-1.2%	nt	0.3%
Cc1cc(Cl)ccc1NC(=S)NC1CCCC1	nt	14.1µM*	20.6µM*	2.24µM*	?
Cc1ccc(S(=O)(=O)N2CCOCC2)cc1C(=O)Nc1ccc(-c2cn3ccsc3n2)cc1	2.1%	21.0%	11.2µM*	?	11.2µM*
COc1cccc(-c2cc3nc(-c4ccccc4)cc(N4CCN(C(=O)c5ccoc5)CC4)n3n2)c1	nt	nt	5.17µM*	nt	7.31µM*
CN1CCN(C(=O)c2cccc(-c3cnc4cnc(-c5ccccc5Oc5ccccc5)cn34)c2)CC1	nt	nt	13µM*	nt	18.4µM*
COC(=O)c1oc2ccccc2c1-n1cccc1	5.1%	-2.4%	-25.6%	-1.6%	-1.1%

Bioassay records as filed in PubChem.
